Assay results reported in PubChem BioAssay (NCI).
The panel holds about 79,000 compounds, 15% with a hit somewhere; the sample as a whole holds those more often. Calls of active or inactive are those of the source. Rule as the data show it: active = growth inhibition above about 70%; inactive = the rest.

Tests used:
[1] = NCI Yeast Anticancer Drug Screen. Data for the rad50 strain (AID 155);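 also: 0% = growth of vehicle-only cultures of the same strain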; conditions: S. cerevisiae rad50 strain growth inhibition, hits give high values
How it was run: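 Growth of the mutant yeast was measured after compound exposure and referenced to vehicle-treated cultures.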

[2] = NCI Yeast Anticancer Drug Screen. Data for the mec2-1 strain (AID 157); conditions: S. cerevisiae mec2-1 strain, hits give high values
How it was run: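 Vehicle-treated cultures served as reference for growth inhibition of compound-exposed mec2-1 yeast.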

[3] = NCI Yeast Anticancer Drug Screen. Data for the sgs1 mgt1 strain (AID 161);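 also: 0% = growth of cultures given vehicle only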; conditions: S. cerevisiae sgs1 mgt1 strain, hits give high values
How it was run: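 Read-out: growth inhibition vs vehicle controls. Cells: mutant yeast strain deficient in DNA damage repair.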

[4] = NCI Yeast Anticancer Drug Screen. Data for the cln2 rad14 strain (AID 165);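 also: 0% = growth equal to vehicle treated cultures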; conditions: S. cerevisiae cln2 rad14 strain, hits give high values
How it was run: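 Each compound was tested on cln2 rad14 yeast. Inhibition of growth was calculated against vehicle-exposed controls.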

[5] = NCI Yeast Anticancer Drug Screen. Data for the bub3 strain (AID 167); conditions: S. cerevisiae bub3 mutant strain, hits give high values
How it was run: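 Whole-cell yeast assay. The mutant strain was incubated with compounds, and growth inhibition was determined by comparison with vehicle-treated cells.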

[6] = NCI Yeast Anticancer Drug Screen. Data for the mlh1 rad18 strain (AID 175); conditions: S. cerevisiae mlh1 rad18 strain growth inhibition, hits give high values
How it was run: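 Vehicle-treated cultures served as the reference for growth inhibition in a yeast strain carrying DNA damage repair alterations exposed to each compound.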

[7] = at 5.0 µM (retest, dose inferred, filed as 0.5)
[8] = at 50.0 µM (retest, dose inferred, filed as 5.0)

Measured: growth inhibition

NC1c2ccccc2-c2ccc([N+](=O)[O-])cc21 (centres undefined)
inactive: [1]; [7] 12% | [1]; [8] -2% | [1]; at 50.0 µM 40% | [2]; [7] 4% | [2]; [8] -24% | [2]; at 50.0 µM -7.35% | [3]; [7] 4% | [3]; [8] 35% | [3]; at 50.0 µM 26.6% | [4]; [7] -24% | [4]; [8] -4% | [4]; at 50.0 µM -9.3% | [5]; [7] 1% | [5]; [8] 3% | [5]; at 50.0 µM -12.2% | [6]; [7] 14% | [6]; [8] 38% | [6]; at 50.0 µM 39.9%

Cc1ccc(C2CC(c3cccc([N+](=O)[O-])c3)=Nc3ccccc3S2)cc1 (centres undefined)
inactive: [1]; [7] 0% | [1]; [8] 19% | [1]; at 50.0 µM 57.5% | [2]; [7] 0% | [2]; [8] 31% | [2]; at 50.0 µM 15.9% | [3]; [7] -1% | [3]; [8] 46% | [3]; at 50.0 µM 57.3% | [4]; [7] -6% | [4]; [8] -4% | [4]; at 50.0 µM 36.4% | [5]; [7] 11% | [6]; [7] 2% | [6]; [8] 29% | [6]; at 50.0 µM 60.8%
active: [5]; [8] 78% | [5]; at 50.0 µM 88%

COC(=O)C1=C(CS(=O)c2ccccc2[N+](=O)[O-])ON(C)C1c1ccccc1 (centres undefined)
active: [3]; [8] 74%
inactive: [1]; [7] 3% | [1]; [8] 49% | [1]; at 50.0 µM 6.55% | [2]; [7] -9% | [2]; [8] 66% | [2]; at 50.0 µM 53.1% | [3]; [7] 13% | [3]; at 50.0 µM 56.8% | [4]; [7] -4% | [4]; [8] 11% | [4]; at 50.0 µM 22.2% | [5]; [7] -3% | [5]; [8] 45% | [5]; at 50.0 µM 59.4% | [6]; [7] 5% | [6]; [8] 13% | [6]; at 50.0 µM 68.5%
